PubChem BioAssay (NCI)
This is part of a sample that, as a whole, favours compounds with a hit. Of some 79,000 tested, about 15% had one in any assay. The source made the active and inactive calls. No stated cut-off is given here; in the data, active means growth inhibition above about 70%; inactive means the rest.

Assays:
[1] = NCI Yeast Anticancer Drug Screen. Data for the mec2-1 strain (AID 157); conditions: S. cerevisiae mec2-1 strain, hits give high values
How it was run: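 mec2-1 yeast strain, carrying an alteration in DNA damage repair or cell cycle control, was exposed to compounds; growth inhibition was measured relative to vehicle-treated controls.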

[2] = NCI Yeast Anticancer Drug Screen. Data for the rad14 strain (AID 159);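 further: 0% = growth of vehicle-treated control cultures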; conditions: S. cerevisiae rad14 strain growth inhibition, hits give high values
How it was run: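 Here, inhibition of yeast growth was measured after compound exposure, using a strain with a genetic defect in DNA damage repair and vehicle-treated cultures as the reference.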

[3] = NCI Yeast Anticancer Drug Screen. Data for the sgs1 mgt1 strain (AID 161);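 further: 0% = growth of cultures given vehicle only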; conditions: S. cerevisiae sgs1 mgt1 strain, hits give high values
How it was run: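 This yeast growth screen uses a strain with defined DNA-repair lesions; compound-treated growth is compared with vehicle-treated growth.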

[4] = NCI Yeast Anticancer Drug Screen. Data for the CLN2oe strain (AID 163);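 further: 0% = growth of vehicle-only control cultures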; conditions: S. cerevisiae CLN2oe strain, hits give high values
How it was run: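 Yeast cells carrying a defined cell-cycle control alteration were exposed to test compounds. Growth inhibition was scored against vehicle-treated control cultures.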

[5] = NCI Yeast Anticancer Drug Screen. Data for the cln2 rad14 strain (AID 165);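 further: 0% = growth equal to vehicle treated cultures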; conditions: S. cerevisiae cln2 rad14 strain, hits give high values
How it was run: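 Yeast carrying cln2 and rad14 alterations (cell cycle control and DNA damage repair) were exposed to compounds. Growth inhibition was measured against vehicle-treated controls.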

[6] = NCI Yeast Anticancer Drug Screen. Data for the bub3 strain (AID 167); conditions: S. cerevisiae bub3 mutant strain, hits give high values
How it was run: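 Whole-cell yeast assay. The mutant strain was incubated with compounds, and growth inhibition was determined by comparison with vehicle-treated cells.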

[7] = NCI Yeast Anticancer Drug Screen. Data for the wt2 strain (AID 169);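 further: 0% = growth of vehicle-treated yeast cultures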; conditions: S. cerevisiae wt2 strain growth inhibition, hits give high values
How it was run: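 Yeast cells were exposed to test compounds, and growth inhibition was measured relative to vehicle-treated controls.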

[8] = NCI Yeast Anticancer Drug Screen. Data for the mlh1 strain (AID 171);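 further: 0% = growth of vehicle-treated control cultures of the same strain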; conditions: S. cerevisiae mlh1 strain growth inhibition, hits give high values
How it was run: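 Yeast carrying a defined genetic alteration in DNA damage repair or cell cycle control were exposed to test compounds. Growth inhibition was measured relative to vehicle-treated controls.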

[9] = NCI Yeast Anticancer Drug Screen. Data for the sgs1 strain (AID 173);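 further: 0% = growth of vehicle-only control cultures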; conditions: S. cerevisiae sgs1 mutant, hits give high values
How it was run: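 Yeast mutant strains carrying defined defects in DNA damage repair or cell cycle control were exposed to test compounds. Growth inhibition was scored against vehicle-treated controls.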

[10] = NCI Yeast Anticancer Drug Screen. Data for the mlh1 rad18 strain (AID 175); conditions: S. cerevisiae mlh1 rad18 strain growth inhibition, hits give high values
How it was run: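 Growth inhibition of the yeast strain was measured after compound exposure and expressed relative to vehicle-treated controls. The strain carries defined defects in DNA damage repair.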

[11] = NCI Yeast Anticancer Drug Screen. Data for the rad18 strain (AID 177); conditions: S. cerevisiae rad18 mutant growth inhibition, hits give high values
How it was run: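 Yeast carrying a defined DNA damage repair alteration were exposed to compounds. Growth inhibition was expressed relative to vehicle-treated controls.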

[12] = NCI Yeast Anticancer Drug Screen. Data for the rad52 strain (AID 147);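 further: 0% = growth of vehicle-treated control cultures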; conditions: S. cerevisiae rad52 mutant growth inhibition, hits give high values
How it was run: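 Yeast strain carrying a DNA damage repair alteration was exposed to test compounds. Growth inhibition was measured relative to vehicle-treated controls.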

[13] = NCI Yeast Anticancer Drug Screen. Data for the wt1 strain (AID 149);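 further: 0% = growth of vehicle-treated wt1 cultures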; conditions: S. cerevisiae wt1 strain (SPY 50644) growth inhibition, hits give high values
How it was run: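 Measured: growth of wt1 yeast under compound versus vehicle treatment, reported as inhibition.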

[14] = NCI Yeast Anticancer Drug Screen. Data for the rad50EPP+ strain (AID 151);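 further: 0% = growth of vehicle-treated control cultures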; conditions: S. cerevisiae rad50 mutant strain, hits give high values
How it was run: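 Yeast strain carrying rad50 alteration (rad50EPP+) exposed to compounds; growth inhibition measured relative to vehicle-treated controls.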

[15] = NCI Yeast Anticancer Drug Screen. Data for the mgt1 strain (AID 153); conditions: S. cerevisiae mgt1 mutant growth inhibition, hits give high values
How it was run: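 Yeast mgt1 strain (DNA repair/cell-cycle alteration panel) exposed to compounds; growth inhibition measured relative to vehicle-treated controls.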

[16] = NCI Yeast Anticancer Drug Screen. Data for the rad50 strain (AID 155);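 further: 0% = growth of vehicle-only cultures of the same strain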; conditions: S. cerevisiae rad50 strain growth inhibition, hits give high values
How it was run: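 Growth of the mutant yeast was measured after compound exposure and referenced to vehicle-treated cultures.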

[17] = at 5.0 µM (retest, dose inferred, filed as 0.5)
[18] = at 50.0 µM (retest, dose inferred, filed as 5.0)

Measured: growth inhibition

COc1cc2c(cc1C[N+](C)(C)CSc1ccccc1)-c1ccccc1CC2
inactive: [1]; [17] 3% | [2]; at 1.2 µM -12% | [2]; at 3.7 µM -10% | [2]; at 11.0 µM 64% | [3]; [17] -1% | [4]; at 1.2 µM -17% | [4]; at 3.7 µM 6% | [5]; [17] -3% | [6]; at 1.2 µM 17% | [6]; at 3.7 µM -4% | [6]; [17] 1% | [7]; at 1.2 µM 13% | [7]; at 3.7 µM 21% | [8]; at 1.2 µM 6% | [8]; at 3.7 µM 16% | [8]; at 11.0 µM 35% | [9]; at 1.2 µM 2% | [9]; at 3.7 µM 8% | [9]; at 11.0 µM 36% | [10]; [17] -5% | [11]; at 1.2 µM 9% | [11]; at 3.7 µM 12%
active: [1]; at 11.0 µM 80% | [1]; at 33.0 µM 98% | [1]; [18] 99% | [1]; at 50.0 µM 99.3% | [1]; at 100.0 µM 96% | [2]; at 33.0 µM 98% | [2]; at 100.0 µM 98% | [3]; [18] 99% | [3]; at 50.0 µM 99.2% | [4]; at 11.0 µM 70% | [4]; at 33.0 µM 98% | [4]; at 100.0 µM 99% | [5]; [18] 99% | [5]; at 50.0 µM 99.3% | [6]; at 11.0 µM 78% | [6]; at 33.0 µM 98% | [6]; [18] 98% | [6]; at 50.0 µM 99.5% | [6]; at 100.0 µM 99% | [7]; at 11.0 µM 96% | [7]; at 33.0 µM 98% | [7]; at 100.0 µM 99% | [8]; at 33.0 µM 98% | [8]; at 100.0 µM 98% | [9]; at 33.0 µM 97% | [9]; at 100.0 µM 99% | [10]; [18] 99% | [10]; at 50.0 µM 99.3% | [11]; at 11.0 µM 77% | [11]; at 33.0 µM 99% | [11]; at 100.0 µM 99%

Cc1cc(O)c2c(c1O)C(=O)C13C(=C2O)C(=O)C2C(O)C1C1C(O)C3C(=O)C3=C(O)c4c(O)cc(C)c(O)c4C(=O)C321 (stereo unspecified)
active: [12]; at 33.0 µM 89% | [12]; at 100.0 µM 90% | [13]; at 33.0 µM 80% | [13]; at 100.0 µM 85% | [15]; at 33.0 µM 86% | [15]; at 100.0 µM 82% | [16]; at 33.0 µM 79% | [16]; [18] 84% | [16]; at 50.0 µM 77.3% | [16]; at 100.0 µM 80% | [1]; [17] 75% | [1]; at 11.0 µM 76% | [1]; at 33.0 µM 86% | [1]; [18] 93% | [1]; at 50.0 µM 85.3% | [1]; at 100.0 µM 83% | [2]; at 33.0 µM 77% | [2]; at 100.0 µM 80% | [3]; [18] 86% | [3]; at 50.0 µM 79.2% | [4]; at 11.0 µM 84% | [4]; at 33.0 µM 91% | [4]; at 100.0 µM 83% | [5]; [18] 91% | [6]; at 33.0 µM 82% | [6]; [18] 87% | [6]; at 50.0 µM 77% | [6]; at 100.0 µM 84% | [7]; at 33.0 µM 87% | [7]; at 100.0 µM 85% | [8]; at 33.0 µM 79% | [8]; at 100.0 µM 83% | [9]; at 33.0 µM 80% | [9]; at 100.0 µM 80% | [10]; [18] 86% | [11]; at 33.0 µM 73% | [11]; at 100.0 µM 84%
inactive: [12]; at 1.2 µM 28% | [12]; at 3.7 µM 39% | [12]; at 11.0 µM 58% | [13]; at 1.2 µM -7% | [13]; at 3.7 µM 2% | [13]; at 11.0 µM 38% | [14]; at 1.2 µM 4% | [14]; at 3.7 µM 3% | [14]; at 11.0 µM -4% | [14]; at 33.0 µM 1% | [14]; at 100.0 µM -38% | [15]; at 1.2 µM 5% | [15]; at 3.7 µM 26% | [15]; at 11.0 µM 61% | [16]; at 1.2 µM 29% | [16]; at 3.7 µM 37% | [16]; [17] 12% | [16]; at 11.0 µM 51% | [1]; at 1.2 µM 19% | [1]; at 3.7 µM 34% | [2]; at 1.2 µM -6% | [2]; at 3.7 µM 9% | [2]; at 11.0 µM 52% | [3]; [17] 37% | [4]; at 1.2 µM 18% | [4]; at 3.7 µM 17% | [5]; [17] 28% | [5]; at 50.0 µM 29.8% | [6]; at 1.2 µM -5% | [6]; at 3.7 µM 4% | [6]; [17] 59% | [6]; at 11.0 µM 27% | [7]; at 1.2 µM 12% | [7]; at 3.7 µM 26% | [7]; at 11.0 µM 52% | [8]; at 1.2 µM 18% | [8]; at 3.7 µM 15% | [8]; at 11.0 µM 43% | [9]; at 1.2 µM 29% | [9]; at 3.7 µM 31% | [9]; at 11.0 µM 54% | [10]; [17] 58% | [10]; at 50.0 µM 63.4% | [11]; at 1.2 µM -3% | [11]; at 3.7 µM -4% | [11]; at 11.0 µM 15%
